# Results as given in PubChem BioAssay (NCI).
# Compounds without any hit were thinned out: in the full panel of roughly 79,000, 15% have a hit. Unmarked numbers belong to inactive results. Activity calls are given as the source filed them. Rule as the data show it: active = growth inhibition above about 70%; inactive = the rest.
# Tests used:
# [1] = NCI Yeast Anticancer Drug Screen. Data for the rad52 strain (AID 147);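 also: 0% = growth of vehicle-treated control cultures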; settings: S. cerevisiae rad52 mutant growth inhibition, hits give high values
# Outline: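 Here a repair-compromised yeast strain receives each compound; its growth is then quantified and normalised to vehicle-only controls.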
# [2] = NCI Yeast Anticancer Drug Screen. Data for the wt1 strain (AID 149);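 also: 0% = growth of vehicle-treated wt1 cultures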; settings: S. cerevisiae wt1 strain (SPY 50644) growth inhibition, hits give high values
# Outline: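 Compounds are added to wt1 yeast cultures. Growth is then measured. Inhibition is expressed relative to vehicle-treated controls.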
# [3] = NCI Yeast Anticancer Drug Screen. Data for the rad50EPP+ strain (AID 151);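 also: 0% = growth of vehicle-treated control cultures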; settings: S. cerevisiae rad50 mutant strain, hits give high values
# Outline: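 Read-out is yeast growth inhibition relative to vehicle; cells used were the rad50EPP+ strain.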
# [4] = NCI Yeast Anticancer Drug Screen. Data for the mgt1 strain (AID 153); settings: S. cerevisiae mgt1 mutant growth inhibition, hits give high values
# Outline: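 Measured: inhibition of mgt1 yeast growth by compound, normalized to vehicle-treated cultures.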
# [5] = NCI Yeast Anticancer Drug Screen. Data for the rad50 strain (AID 155);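 also: 0% = growth of vehicle-only cultures of the same strain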; settings: S. cerevisiae rad50 strain growth inhibition, hits give high values
# Outline: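 Inhibition values express reduced yeast growth in compound-treated cultures relative to vehicle-treated controls.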
# [6] = NCI Yeast Anticancer Drug Screen. Data for the mec2-1 strain (AID 157); settings: S. cerevisiae mec2-1 strain, hits give high values
# Outline: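 Using mec2-1 yeast: add compound, measure growth, express inhibition versus vehicle-treated cultures.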
# [7] = NCI Yeast Anticancer Drug Screen. Data for the rad14 strain (AID 159);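 also: 0% = growth of vehicle-treated control cultures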; settings: S. cerevisiae rad14 strain growth inhibition, hits give high values
# Outline: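 A mutant yeast strain defective in DNA damage repair is treated with compound; inhibition of its growth is scored against untreated, vehicle-exposed cultures.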
# [8] = NCI Yeast Anticancer Drug Screen. Data for the sgs1 mgt1 strain (AID 161);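 also: 0% = growth of cultures given vehicle only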; settings: S. cerevisiae sgs1 mgt1 strain, hits give high values
# Outline: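 This yeast growth screen uses a strain with defined DNA-repair lesions; compound-treated growth is compared with vehicle-treated growth.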
# [9] = NCI Yeast Anticancer Drug Screen. Data for the CLN2oe strain (AID 163);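 also: 0% = growth of vehicle-only control cultures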; settings: S. cerevisiae CLN2oe strain, hits give high values
# Outline: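 Whole-cell yeast growth assay. A strain engineered for altered cell-cycle control received compound, and inhibition relative to vehicle-treated cultures was recorded.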
# [10] = NCI Yeast Anticancer Drug Screen. Data for the cln2 rad14 strain (AID 165);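 also: 0% = growth equal to vehicle treated cultures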; settings: S. cerevisiae cln2 rad14 strain, hits give high values
# Outline: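 Yeast strain cln2 rad14, bearing defects in cell cycle control and DNA repair, serves as the test system; values reflect growth inhibition compared with vehicle.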
# [11] = NCI Yeast Anticancer Drug Screen. Data for the bub3 strain (AID 167); settings: S. cerevisiae bub3 mutant strain, hits give high values
# Outline: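 Steps: expose the mutant yeast strain to compound; grow alongside vehicle-treated cultures; measure growth; express inhibition against the vehicle cultures.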
# [12] = NCI Yeast Anticancer Drug Screen. Data for the wt2 strain (AID 169);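 also: 0% = growth of vehicle-treated yeast cultures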; settings: S. cerevisiae wt2 strain growth inhibition, hits give high values
# Outline: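 Treated yeast vs. vehicle-treated yeast: growth inhibition determined.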
# [13] = NCI Yeast Anticancer Drug Screen. Data for the mlh1 strain (AID 171);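 also: 0% = growth of vehicle-treated control cultures of the same strain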; settings: S. cerevisiae mlh1 strain growth inhibition, hits give high values
# Outline: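 A yeast strain with a defined genetic lesion serves as the test organism. Cultures receive compound or vehicle, and growth is measured.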
# [14] = NCI Yeast Anticancer Drug Screen. Data for the sgs1 strain (AID 173);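 also: 0% = growth of vehicle-only control cultures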; settings: S. cerevisiae sgs1 mutant, hits give high values
# Outline: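 A genetically defined yeast mutant is incubated with the test compound, and its growth is compared to that of the same strain given vehicle.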
# [15] = NCI Yeast Anticancer Drug Screen. Data for the mlh1 rad18 strain (AID 175); settings: S. cerevisiae mlh1 rad18 strain growth inhibition, hits give high values
# Outline: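 Steps: expose repair-defective yeast to compound; measure growth; express inhibition against vehicle-treated controls.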
# [16] = NCI Yeast Anticancer Drug Screen. Data for the rad18 strain (AID 177); settings: S. cerevisiae rad18 mutant growth inhibition, hits give high values
# Outline: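 Measured value is growth inhibition of a yeast strain bearing a DNA repair alteration, referenced to vehicle-treated cells.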
# [17] = at 5.0 µM (retest, dose inferred, filed as 0.5)
# [18] = at 50.0 µM (retest, dose inferred, filed as 5.0)
smiles,measurement,setting,value
O=C1OC(OC/C(Br)=C(\Br)COC2OC(=O)C(Cl)=C2Cl)C(Cl)=C1Cl (stereo not drawn),growth inhibition,[1]; at 1.2 µM,0%
same,growth inhibition,[1]; at 3.7 µM,2%
same,growth inhibition,[1]; at 11.0 µM,3%
same,growth inhibition,[1]; at 33.0 µM,5%
same,growth inhibition,[1]; at 100.0 µM,15%
same,growth inhibition,[2]; at 1.2 µM,0%
same,growth inhibition,[2]; at 3.7 µM,0%
same,growth inhibition,[2]; at 11.0 µM,2%
same,growth inhibition,[2]; at 33.0 µM,8%
same,growth inhibition,[2]; at 100.0 µM,18%
same,growth inhibition,[3]; at 1.2 µM,-1%
same,growth inhibition,[3]; at 3.7 µM,1%
same,growth inhibition,[3]; at 11.0 µM,3%
same,growth inhibition,[3]; at 33.0 µM,6%
same,growth inhibition,[3]; at 100.0 µM,16%
same,growth inhibition,[4]; at 1.2 µM,-5%
same,growth inhibition,[4]; at 3.7 µM,-1%
same,growth inhibition,[4]; at 11.0 µM,2%
same,growth inhibition,[4]; at 33.0 µM,3%
same,growth inhibition,[4]; at 100.0 µM,9%
same,growth inhibition,[5]; at 1.2 µM,0%
same,growth inhibition,[5]; at 3.7 µM,1%
same,growth inhibition,[5]; [17],37%
same,growth inhibition,[5]; at 11.0 µM,0%
same,growth inhibition,[5]; at 33.0 µM,7%
same,growth inhibition,[5]; [18],91% (active)
same,growth inhibition,[5]; at 50.0 µM,98.7% (active)
same,growth inhibition,[5]; at 100.0 µM,15%
same,growth inhibition,[6]; at 1.2 µM,-2%
same,growth inhibition,[6]; at 3.7 µM,2%
same,growth inhibition,[6]; [17],20%
same,growth inhibition,[6]; at 11.0 µM,5%
same,growth inhibition,[6]; at 33.0 µM,13%
same,growth inhibition,[6]; [18],98% (active)
same,growth inhibition,[6]; at 50.0 µM,96.1% (active)
same,growth inhibition,[6]; at 100.0 µM,26%
same,growth inhibition,[7]; at 1.2 µM,1%
same,growth inhibition,[7]; at 3.7 µM,2%
same,growth inhibition,[7]; at 11.0 µM,4%
same,growth inhibition,[7]; at 33.0 µM,9%
same,growth inhibition,[7]; at 100.0 µM,16%
same,growth inhibition,[8]; [17],39%
same,growth inhibition,[8]; [18],99% (active)
same,growth inhibition,[8]; at 50.0 µM,93.1% (active)
same,growth inhibition,[9]; at 1.2 µM,-2%
same,growth inhibition,[9]; at 3.7 µM,-1%
same,growth inhibition,[9]; at 11.0 µM,2%
same,growth inhibition,[9]; at 33.0 µM,9%
same,growth inhibition,[9]; at 100.0 µM,14%
same,growth inhibition,[10]; [17],17%
same,growth inhibition,[10]; [18],96% (active)
same,growth inhibition,[10]; at 50.0 µM,57.6%
same,growth inhibition,[11]; at 1.2 µM,0%
same,growth inhibition,[11]; at 3.7 µM,-2%
same,growth inhibition,[11]; [17],13%
same,growth inhibition,[11]; at 11.0 µM,-4%
same,growth inhibition,[11]; at 33.0 µM,1%
same,growth inhibition,[11]; [18],93% (active)
same,growth inhibition,[11]; at 50.0 µM,93.6% (active)
same,growth inhibition,[11]; at 100.0 µM,16%
same,growth inhibition,[12]; at 1.2 µM,-1%
same,growth inhibition,[12]; at 3.7 µM,-2%
same,growth inhibition,[12]; at 11.0 µM,0%
same,growth inhibition,[12]; at 33.0 µM,3%
same,growth inhibition,[12]; at 100.0 µM,10%
same,growth inhibition,[13]; at 1.2 µM,-1%
same,growth inhibition,[13]; at 3.7 µM,0%
same,growth inhibition,[13]; at 11.0 µM,2%
same,growth inhibition,[13]; at 33.0 µM,4%
same,growth inhibition,[13]; at 100.0 µM,12%
same,growth inhibition,[14]; at 1.2 µM,-1%
same,growth inhibition,[14]; at 3.7 µM,0%
same,growth inhibition,[14]; at 11.0 µM,0%
same,growth inhibition,[14]; at 33.0 µM,6%
same,growth inhibition,[14]; at 100.0 µM,20%
same,growth inhibition,[15]; [17],53%
same,growth inhibition,[15]; [18],96% (active)
same,growth inhibition,[15]; at 50.0 µM,94.3% (active)
same,growth inhibition,[16]; at 1.2 µM,1%
same,growth inhibition,[16]; at 3.7 µM,3%
same,growth inhibition,[16]; at 11.0 µM,9%
same,growth inhibition,[16]; at 33.0 µM,24%
same,growth inhibition,[16]; at 100.0 µM,60%
NNC(=O)CCc1cc2ccccc2c2ccccc12,growth inhibition,[1]; at 1.2 µM,-15%
same,growth inhibition,[1]; at 3.7 µM,-10%
same,growth inhibition,[1]; at 11.0 µM,-5%
same,growth inhibition,[1]; at 33.0 µM,26%
same,growth inhibition,[1]; at 100.0 µM,99% (active)
same,growth inhibition,[2]; at 1.2 µM,3%
same,growth inhibition,[2]; at 3.7 µM,2%
same,growth inhibition,[2]; at 11.0 µM,9%
same,growth inhibition,[2]; at 33.0 µM,4%
same,growth inhibition,[2]; at 100.0 µM,99% (active)
same,growth inhibition,[3]; at 1.2 µM,-8%
same,growth inhibition,[3]; at 3.7 µM,-21%
same,growth inhibition,[3]; at 11.0 µM,-16%
same,growth inhibition,[3]; at 33.0 µM,28%
same,growth inhibition,[3]; at 100.0 µM,50%
same,growth inhibition,[4]; at 1.2 µM,-3%
same,growth inhibition,[4]; at 3.7 µM,-8%
same,growth inhibition,[4]; at 11.0 µM,-2%
same,growth inhibition,[4]; at 33.0 µM,1%
same,growth inhibition,[4]; at 100.0 µM,99% (active)
same,growth inhibition,[5]; at 1.2 µM,-13%
same,growth inhibition,[5]; at 3.7 µM,-16%
same,growth inhibition,[5]; [17],19%
same,growth inhibition,[5]; at 11.0 µM,-12%
same,growth inhibition,[5]; at 33.0 µM,38%
same,growth inhibition,[5]; [18],99% (active)
same,growth inhibition,[5]; at 50.0 µM,97.9% (active)
same,growth inhibition,[5]; at 100.0 µM,99% (active)
same,growth inhibition,[6]; at 1.2 µM,-2%
same,growth inhibition,[6]; at 3.7 µM,-2%
same,growth inhibition,[6]; [17],12%
same,growth inhibition,[6]; at 11.0 µM,-2%
same,growth inhibition,[6]; at 33.0 µM,-2%
same,growth inhibition,[6]; [18],99% (active)
same,growth inhibition,[6]; at 50.0 µM,98.8% (active)
same,growth inhibition,[6]; at 100.0 µM,99% (active)
same,growth inhibition,[7]; at 1.2 µM,-2%
same,growth inhibition,[7]; at 3.7 µM,-1%
same,growth inhibition,[7]; at 11.0 µM,23%
same,growth inhibition,[7]; at 33.0 µM,31%
same,growth inhibition,[7]; at 100.0 µM,99% (active)
same,growth inhibition,[8]; [17],28%
same,growth inhibition,[8]; [18],98% (active)
same,growth inhibition,[8]; at 50.0 µM,98.5% (active)
same,growth inhibition,[9]; at 1.2 µM,-9%
same,growth inhibition,[9]; at 3.7 µM,-7%
same,growth inhibition,[9]; at 11.0 µM,-12%
same,growth inhibition,[9]; at 33.0 µM,-2%
same,growth inhibition,[9]; at 100.0 µM,99% (active)
same,growth inhibition,[10]; [17],11%
same,growth inhibition,[10]; [18],98% (active)
same,growth inhibition,[10]; at 50.0 µM,98% (active)
same,growth inhibition,[11]; at 1.2 µM,-7%
same,growth inhibition,[11]; at 3.7 µM,-8%
same,growth inhibition,[11]; [17],50%
same,growth inhibition,[11]; at 11.0 µM,-9%
same,growth inhibition,[11]; at 33.0 µM,18%
same,growth inhibition,[11]; [18],98% (active)
same,growth inhibition,[11]; at 50.0 µM,98.8% (active)
same,growth inhibition,[11]; at 100.0 µM,99% (active)
